A selection: hits, their analogues and other compounds. The true share with any hit is near 3.8%.
ATXN2 expr inh = Primary qHTS for Inhibitors of ATXN expression | Potency, µM (top dose mostly 57 µM), without a hit: at the highest dose activity change, negative = inhibition, actives largely listed as inhibitors | actives 0.72% (n = 360,000) | HEK-293 ATXN2-luciferase reporter, luminescence, 24 h; also: % is scaled to controls: 0 for no effect and ±100 for the full control effect; nearly all actives have a fitted effect of over 55% in size
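qHTS (up to 57 uM final) was run with 24 h compound exposure of reporter cells at 37 °C. Each well was multiplexed: SteadyGlo luminescence measured ATXN2-luciferase expression after a fluorogenic Gly-Phe-AFC viability readout (25 uM final).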
TGFb inhibitor = qHTS for Inhibitors of TGF-b. AID 588855, 2011. Potency, µM (highest dose often 46.1 µM), for inactives: top-dose activity, negative = inhibition, hits mostly inhibitors. actives 1.2% (n = 410,000). HepG2 CAGA-GFP TGF-b/SMAD3 reporter, GFP fluorescence, 18 h; TGF-beta stimulated, 500 pg/mL final; also: % is scaled to controls: 0 for no effect and ±100 for the full control effect; nearly all actives have a fitted effect of over 65% in size
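First, reporter cells (HEPG2 CAGA-GFP) rested 2 h at 37 degrees C. Next, compounds were pinned in and TGF-beta added to 500 pg/mL final. After 18 h, GFP was imaged per cell and summed per well.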
HepG2 tox-1 = qHTS for Inhibitors of TGF-b: Cytotox Counterscreen. AID 588856, 2011. HepG2 CAGA-GFP viability, ATP luminescence, 18 h. actives 0.76% (n = 410,000). Potency, µM (titrated, usually from 46.1 µM), for the others: at the top dose activity change, negative = cytotoxicity, hits mostly cytotoxic
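HepG2 CAGA-GFP cells (1000/well, DMEM with 1% FBS) received compound, then TGF-beta at 500 pg/mL final, and were incubated 18 hours at 37 degrees C. Viability was read by CellTiter-Glo luminescence. Media-only wells were set as complete cell-killing and DMSO as no toxicity.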
ATXN viability = Viability Counterscreen for Primary qHTS for Inhibitors of ATXN expression | actives 0.49% (n = 400,000) | S2 cells (HEK-293 line with an ATXN2-luciferase reporter) viability, CellTiter-Fluor protease fluorescence, 24 h | Potency, µM (top dose mostly 56.7 µM), hits mostly cytotoxic; also: nearly all actives have a fitted effect of over 40% in size
HT1080 IDH1KD tx = qHTS for induction of synthetic lethality in tumor cells producing 2HG: qHTS for the HT-1080-IDH1KD cell line. actives 2% (n = 360,000). Potency, µM (doses to about 46.1 µM), inactives show at the highest dose activity, negative = toxicity, actives largely listed as cytotoxic. HT-1080 IDH1 knockdown viability, ATP luminescence, 48 h;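 also: 0% = DMSO wells and -100% = cell-free medium wells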
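After a 2 h attachment period, IDH1KD HT-1080 cells took pin-transferred compound for 48 h at 37 °C; ATP-based luminescence after 10 min room-temperature reagent incubation reported viability.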
HT1080NT lethal = qHTS for induction of synthetic lethality in tumor cells producing 2HG: qHTS for the HT-1080-NT fibrosarcoma cell line; HT-1080-NT fibrosarcoma viability, CellTiter-Glo ATP luminescence, 48 h; Potency, µM (series often up to 46.1 µM), without a hit: top-dose activity, negative = less viability, usual class: cytotoxic; actives 1.6% (n = 360,000); AID 686970, 2013;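 also: NT is the 2HG producing partner of a matched IDH1 knockdown line; 0% = DMSO-treated cells and -100% = media-only wells without cells; nearly all actives have a fitted effect of over 55% in size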
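HT-1080-NT; 750 cells/well; 5% FBS RPMI; 48 h compound, 37 degrees C; CellTiter-Glo luminescence; curve fitting and curve-class assignment.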
TGFb confirm = qHTS for Inhibitors of TGF-b: Confirmation of Cherry Picks | shares compounds with TGFb inhibitor | HepG2 CAGA-GFP TGF-b reporter, GFP fluorescence, 18 h; cells stimulated with TGF-beta, 500 pg/mL | Potency, µM (doses to about 46.1 µM), for inactives: at the highest dose activity, negative = inhibition, actives largely listed as inhibitors | actives 63% (n = 1,600) | AID 720534, 2013; also: % is scaled to controls: 0 for no effect and ±100 for the full control effect; nearly all actives have a fitted effect of over 65% in size
HepG2 tox-2 = qHTS for Inhibitors of TGF-b: Cytotox Counterscreen for Cherry Picks; shares compounds with TGFb inhibitor; HepG2 CAGA-GFP viability, ATP luminescence, 18 h; cells stimulated with TGF-beta, 500 pg/mL; Potency, µM (top dose mostly 46.1 µM), without a hit: at the highest dose activity, negative = cytotoxicity, hits mostly inhibitors; actives 27% (n = 1,600); also: % is scaled to controls: 0 for no effect and ±100 for the full control effect; nearly all actives have a fitted effect of over 70% in size
TGFb CCL64 inh = qHTS for Inhibitors of TGF-b: CCL64 Cells Orthogonal Assay for Cherry Picks; shares compounds with TGFb inhibitor; CCL64 CAGA-GFP reporter, TGF-b stimulated, GFP fluorescence, 18 h; Potency, µM (highest dose often 46.1 µM), for inactives: top-dose activity, negative = inhibition, usual class: inhibitors; actives 41% (n = 1,600); AID 720536, 2013; also: nearly all actives have a fitted effect of over 65% in size
TGFb COP inh = qHTS for Inhibitors of TGF-b: Hit Validation in HepG2 Cells using COP promoter. actives 3% (n = 1,600). Potency, µM (highest dose often 46.1 µM), for inactives: at the highest dose activity, negative = inhibition, usual class: inhibitors. HepG2 COP-GFP TGF-b reporter, GFP fluorescence, 18 h; cells stimulated by added recombinant TGF-beta. shares compounds with TGFb inhibitor; also: nearly all actives have a fitted effect of over 70% in size
Starred values were filed as active, the others as inactive; i = inactive; ? = inconclusive; / = not tested or not shown; [ ] = another dose, or the depositor's remark. Calls follow the shape of the dose curve; as a rule, active = well fitted curve in the direction sought with a large enough effect; inconclusive = small, poorly fitted or top-dose-only effect, or another doubt; inactive = no such curve, though single readings can be large; an effect the other way counts as inactive or inconclusive. Potency is read from the fitted curve at half-maximal effect.

SMILES	ATXN2 expr inh	TGFb inhibitor	HepG2 tox-1	ATXN viability	HT1080 IDH1KD tx	HT1080NT lethal	TGFb confirm	HepG2 tox-2	TGFb CCL64 inh	TGFb COP inh
COc1ccc(OC)c(/C=C2\Cc3ccccc3C2=O)c1	/	-24%	-32%	/	/	/	/	/	/	/
COc1ccc(CCNc2c3ccccc3nc3ccccc23)cc1OC	?	16µM*	-49%	?	?	21µM*	15µM*	21µM*	26µM*	-19%
O=C(CN1C(=O)COc2ccc(S(=O)(=O)N3CCOCC3)cc21)N1CCN(c2ccccc2)CC1	12%	16%	9%	i	/	/	/	/	/	/
Ic1ccc(Nc2nc(NCCN3CCOCC3)nc(N3CCOCC3)n2)cc1	/	6%	-52%	/	/	/	/	/	/	/
CC(=O)c1cccc(NC(=O)CN2C(=O)c3cccnc3Sc3ccccc32)c1	38%	-10%	10%	i	/	/	/	/	/	/
CCOC(=O)Cc1ccc(NC(=O)N(Cc2ccc(OC)cc2)C2CCN(C(C)=O)CC2)cc1	0%	?	7%	i	/	/	/	/	/	/
O=C(Nc1ccc(N2CCOCC2)c(S(=O)(=O)Nc2ccccc2Cl)c1)c1ccccc1	-24%	-18%	-23%	i	-13%	-16%	/	/	/	/
COc1ccccc1-c1cc(NC=O)c2ncc(-c3cccc(C(=O)N(C)C)c3)n2c1	0%	7.9µM*	-7%	?	?	?	5.2µM*	-26%	?	10%
COc1cc(/C=C/C(=O)c2ccc3c(c2)OCCO3)cc(Br)c1OCC(=O)N(C)C	20µM*	4µM*	-175%	28µM*	3.7µM*	4.6µM*	3.7µM*	3.3µM*	21µM*	-29%
O=C1C(Cl)=C(NCc2cccnc2)C(=O)c2ccccc21	?	3.2µM*	1.4µM*	?	?	18µM*	4.6µM*	6.5µM*	?	16µM*
C=CCN1c2ccccc2[C@]23C[C@@H](C(=O)OC)N(C(=O)OCC)C2=NC(C(=O)OC)=C(C(=O)OC)[C@H]13	2%	?	-43%	i	7%	5%	/	/	/	/
COc1ccc(CCNC(=O)CNS(=O)(=O)c2ccc(Cl)cc2)cc1	-3%	?	-7%	i	3%	8%	-5%	4%	2%	-16%
COc1ccccc1CNC(=O)C1CCN(S(=O)(=O)c2ccc3c(c2)CCCN3C(C)=O)CC1	10%	-13%	-1%	i	/	/	/	/	/	/
OCC1OC(n2cnc3c(NCc4ccccc4O)ncnc32)C(O)C1O (stereo not given)	?	1.8µM*	-71%	?	9.2µM*	13µM*	1.2µM*	4.1µM*	?	45%
